# Measured values reported in the supplement of paper PMC4466140.
# What was measured:
# Experiment in all cases: SPOT peptide array binding signal intensity (averaged, normalized) (arbitrary units (background-subtracted, floor 0; scale differs between SH3 domains)); higher = stronger binding of the SH3 domain to the peptide
# AgAbp1 = molecular target: AgAbp1
# Method: (§1)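 GST-tagged SH3 domains from S. cerevisiae (Sc), A. gossypii (Ag), C. albicans (Ca) and S. pombe (Sp) were incubated at 10 ug/ml overnight at 4 C on cellulose SPOT membranes carrying 292 synthetic 15-mer peptides mined from the S. cerevisiae proteome (cysteines replaced by serines). Binding was detected with anti-GST antibody, HRP secondary and chemiluminescence, quantified with Genespotter, and reported as normalized spot intensities averaged over biological replicates.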
# AgBbc1 = molecular target: AgBbc1
# Method: as §1
# AgBem1-D1 = molecular target: AgBem1-D1
# Method: as §1
# AgBzz1-D1 = molecular target: AgBzz1-D1
# Method: as §1
# AgBzz1-D2 = molecular target: AgBzz1-D2
# Method: as §1
# AgCyk3 = molecular target: AgCyk3
# Method: as §1
# AgFus1 = molecular target: AgFus1
# Method: as §1
# AgHof1 = molecular target: AgHof1
# Method: as §1
# AgHse1 = molecular target: AgHse1
# Method: as §1
# AgLsb1 = molecular target: AgLsb1
# Method: as §1
# AgLsb4 = molecular target: AgLsb4
# Method: as §1
# AgMyo5 = molecular target: AgMyo5
# Method: as §1
# AgNbp2 = molecular target: AgNbp2
# Method: as §1
# AgRvs167 = molecular target: AgRvs167
# Method: as §1
# AgSho1 = molecular target: AgSho1
# Method: as §1
# AgSla1-D1-D2 = molecular target: AgSla1-D1-D2
# Method: as §1
# AgSla1-D3 = molecular target: AgSla1-D3
# Method: as §1
# CaAbp1-D1 = molecular target: CaAbp1-D1
# Method: as §1
# CaAbp1-D2 = molecular target: CaAbp1-D2
# Method: as §1
# CaBbc1 = molecular target: CaBbc1
# Method: as §1
# CaBem1-D1 = molecular target: CaBem1-D1
# Method: as §1
# CaBzz1-D1 = molecular target: CaBzz1-D1
# Method: as §1
# CaBzz1-D2 = molecular target: CaBzz1-D2
# Method: as §1
# CaCyk3 = molecular target: CaCyk3
# Method: as §1
# CaFus1 = molecular target: CaFus1
# Method: as §1
# CaHof1 = molecular target: CaHof1
# Method: as §1
# CaHse1 = molecular target: CaHse1
# Method: as §1
# CaLsb1 = molecular target: CaLsb1
# Method: as §1
# CaLsb4 = molecular target: CaLsb4
# Method: as §1
# CaMyo5 = molecular target: CaMyo5
# Method: as §1
# CaNbp2 = molecular target: CaNbp2
# Method: as §1
# CaRvs167 = molecular target: CaRvs167
# Method: as §1
# CaRvs167-3 = molecular target: CaRvs167-3
# Method: as §1
# CaSho1 = molecular target: CaSho1
# Method: as §1
# CaSla1-D1-D2 = molecular target: CaSla1-D1-D2
# Method: as §1
# CaSla1-D3 = molecular target: CaSla1-D3
# Method: as §1
# ScAbp1 = molecular target: ScAbp1
# Method: as §1
# ScBbc1 = molecular target: ScBbc1
# Method: as §1
# ScBem1-D1 = molecular target: ScBem1-D1
# Method: as §1
# ScBzz1-D1 = molecular target: ScBzz1-D1
# Method: as §1
# ScBzz1-D2 = molecular target: ScBzz1-D2
# Method: as §1
# ScCyk3 = molecular target: ScCyk3
# Method: as §1
# ScFus1 = molecular target: ScFus1
# Method: as §1
# ScHof1 = molecular target: ScHof1
# Method: as §1
# ScHse1 = molecular target: ScHse1
# Method: as §1
# ScLsb1 = molecular target: ScLsb1
# Method: as §1
# ScLsb2 = molecular target: ScLsb2
# Method: as §1
# ScLsb3 = molecular target: ScLsb3
# Method: as §1
# ScLsb4 = molecular target: ScLsb4
# Method: as §1
# ScMyo3 = molecular target: ScMyo3
# Method: as §1
# ScMyo5 = molecular target: ScMyo5
# Method: as §1
# ScNbp2 = molecular target: ScNbp2
# Method: as §1
# ScPex13 = molecular target: ScPex13
# Method: as §1
# ScRvs167 = molecular target: ScRvs167
# Method: as §1
# ScSho1 = molecular target: ScSho1
# Method: as §1
# ScSla1-D1-D2 = molecular target: ScSla1-D1-D2
# Method: as §1
# ScSla1-D3 = molecular target: ScSla1-D3
# Method: as §1
# SpAbp1-D1 = molecular target: SpAbp1-D1
# Method: as §1
# SpBbc1 = molecular target: SpBbc1
# Method: as §1
# SpBzz1-D1 = molecular target: SpBzz1-D1
# Method: as §1
# SpBzz1-D2 = molecular target: SpBzz1-D2
# Method: as §1
# SpCyk3 = molecular target: SpCyk3
# Method: as §1
# SpHof1 = molecular target: SpHof1
# Method: as §1
# SpHof1-2 = molecular target: SpHof1-2
# Method: as §1
# SpHof1-3 = molecular target: SpHof1-3
# Method: as §1
# SpHse1 = molecular target: SpHse1
# Method: as §1
# SpLsb1 = molecular target: SpLsb1
# Method: as §1
# SpLsb4 = molecular target: SpLsb4
# Method: as §1
# SpMyo1 = molecular target: SpMyo1
# Method: as §1
# SpNbp2 = molecular target: SpNbp2
# Method: as §1
# SpPex13 = molecular target: SpPex13
# Method: as §1
# SpRvs167 = molecular target: SpRvs167
# Method: as §1
# SpSla1-D1-D2 = molecular target: SpSla1-D1-D2
# Method: as §1
# SpSla1-D3 = molecular target: SpSla1-D3
# Method: as §1
binder,measurement,setting,value
NLKKRPPTAPQRKIS,SPOT peptide array binding signal intensity,AgAbp1,2190
same,SPOT peptide array binding signal intensity,AgBbc1,265
same,SPOT peptide array binding signal intensity,AgBem1-D1,28.5
same,SPOT peptide array binding signal intensity,AgBzz1-D1,277
same,SPOT peptide array binding signal intensity,AgBzz1-D2,199
same,SPOT peptide array binding signal intensity,AgCyk3,≤ 0
same,SPOT peptide array binding signal intensity,AgFus1,110
same,SPOT peptide array binding signal intensity,AgHof1,60
same,SPOT peptide array binding signal intensity,AgHse1,1520
same,SPOT peptide array binding signal intensity,AgLsb1,2.25
same,SPOT peptide array binding signal intensity,AgLsb4,109
same,SPOT peptide array binding signal intensity,AgMyo5,≤ 0
same,SPOT peptide array binding signal intensity,AgNbp2,245
same,SPOT peptide array binding signal intensity,AgRvs167,13.5
same,SPOT peptide array binding signal intensity,AgSho1,33.5
same,SPOT peptide array binding signal intensity,AgSla1-D1-D2,370
same,SPOT peptide array binding signal intensity,AgSla1-D3,28.2
same,SPOT peptide array binding signal intensity,CaAbp1-D1,5270
same,SPOT peptide array binding signal intensity,CaAbp1-D2,6470
same,SPOT peptide array binding signal intensity,CaBbc1,646
same,SPOT peptide array binding signal intensity,CaBem1-D1,48.5
same,SPOT peptide array binding signal intensity,CaBzz1-D1,727
same,SPOT peptide array binding signal intensity,CaBzz1-D2,2010
same,SPOT peptide array binding signal intensity,CaCyk3,3
same,SPOT peptide array binding signal intensity,CaFus1,254
same,SPOT peptide array binding signal intensity,CaHof1,1
same,SPOT peptide array binding signal intensity,CaHse1,34.5
same,SPOT peptide array binding signal intensity,CaLsb1,≤ 0
same,SPOT peptide array binding signal intensity,CaLsb4,942
same,SPOT peptide array binding signal intensity,CaMyo5,4.5
same,SPOT peptide array binding signal intensity,CaNbp2,764
same,SPOT peptide array binding signal intensity,CaRvs167,32
same,SPOT peptide array binding signal intensity,CaRvs167-3,67.8
same,SPOT peptide array binding signal intensity,CaSho1,170
same,SPOT peptide array binding signal intensity,CaSla1-D1-D2,1470
same,SPOT peptide array binding signal intensity,CaSla1-D3,6.5
same,SPOT peptide array binding signal intensity,ScAbp1,2890
same,SPOT peptide array binding signal intensity,ScBbc1,56.8
same,SPOT peptide array binding signal intensity,ScBem1-D1,8
same,SPOT peptide array binding signal intensity,ScBzz1-D1,258
same,SPOT peptide array binding signal intensity,ScBzz1-D2,34
same,SPOT peptide array binding signal intensity,ScCyk3,13
same,SPOT peptide array binding signal intensity,ScFus1,80
same,SPOT peptide array binding signal intensity,ScHof1,2.75
same,SPOT peptide array binding signal intensity,ScHse1,1640
same,SPOT peptide array binding signal intensity,ScLsb1,32.5
same,SPOT peptide array binding signal intensity,ScLsb2,3.5
same,SPOT peptide array binding signal intensity,ScLsb3,2500
same,SPOT peptide array binding signal intensity,ScLsb4,100
same,SPOT peptide array binding signal intensity,ScMyo3,9.5
same,SPOT peptide array binding signal intensity,ScMyo5,6.5
same,SPOT peptide array binding signal intensity,ScNbp2,578
same,SPOT peptide array binding signal intensity,ScPex13,1.75
same,SPOT peptide array binding signal intensity,ScRvs167,708
same,SPOT peptide array binding signal intensity,ScSho1,367
same,SPOT peptide array binding signal intensity,ScSla1-D1-D2,1690
same,SPOT peptide array binding signal intensity,ScSla1-D3,8.25
same,SPOT peptide array binding signal intensity,SpAbp1-D1,2030
same,SPOT peptide array binding signal intensity,SpBbc1,11
same,SPOT peptide array binding signal intensity,SpBzz1-D1,641
QRKSLRRPTLSKPAV,SPOT peptide array binding signal intensity,AgAbp1,32
same,SPOT peptide array binding signal intensity,AgBbc1,108
same,SPOT peptide array binding signal intensity,AgBem1-D1,210
same,SPOT peptide array binding signal intensity,AgBzz1-D1,40.5
same,SPOT peptide array binding signal intensity,AgBzz1-D2,42
same,SPOT peptide array binding signal intensity,AgCyk3,1
same,SPOT peptide array binding signal intensity,AgFus1,336
same,SPOT peptide array binding signal intensity,AgHof1,66
same,SPOT peptide array binding signal intensity,AgHse1,244
same,SPOT peptide array binding signal intensity,AgLsb1,4.25
same,SPOT peptide array binding signal intensity,AgLsb4,17
same,SPOT peptide array binding signal intensity,AgMyo5,1.5
same,SPOT peptide array binding signal intensity,AgNbp2,108
same,SPOT peptide array binding signal intensity,AgRvs167,1.67
same,SPOT peptide array binding signal intensity,AgSho1,10
same,SPOT peptide array binding signal intensity,AgSla1-D1-D2,14
same,SPOT peptide array binding signal intensity,AgSla1-D3,3.75
same,SPOT peptide array binding signal intensity,CaAbp1-D1,272
same,SPOT peptide array binding signal intensity,CaAbp1-D2,220
same,SPOT peptide array binding signal intensity,CaBbc1,338
same,SPOT peptide array binding signal intensity,CaBem1-D1,79
same,SPOT peptide array binding signal intensity,CaBzz1-D1,78
same,SPOT peptide array binding signal intensity,CaBzz1-D2,104
same,SPOT peptide array binding signal intensity,CaCyk3,16.5
same,SPOT peptide array binding signal intensity,CaFus1,298
same,SPOT peptide array binding signal intensity,CaHof1,≤ 0
same,SPOT peptide array binding signal intensity,CaHse1,10
same,SPOT peptide array binding signal intensity,CaLsb1,0.5
same,SPOT peptide array binding signal intensity,CaLsb4,89.5
same,SPOT peptide array binding signal intensity,CaMyo5,3.5
same,SPOT peptide array binding signal intensity,CaNbp2,319
same,SPOT peptide array binding signal intensity,CaRvs167,17.5
same,SPOT peptide array binding signal intensity,CaRvs167-3,5.5
same,SPOT peptide array binding signal intensity,CaSho1,76
same,SPOT peptide array binding signal intensity,CaSla1-D1-D2,118
same,SPOT peptide array binding signal intensity,CaSla1-D3,≤ 0
same,SPOT peptide array binding signal intensity,ScAbp1,52.5
same,SPOT peptide array binding signal intensity,ScBbc1,45.8
same,SPOT peptide array binding signal intensity,ScBem1-D1,53
same,SPOT peptide array binding signal intensity,ScBzz1-D1,32
same,SPOT peptide array binding signal intensity,ScBzz1-D2,43
same,SPOT peptide array binding signal intensity,ScCyk3,17
same,SPOT peptide array binding signal intensity,ScFus1,151
same,SPOT peptide array binding signal intensity,ScHof1,0.5
same,SPOT peptide array binding signal intensity,ScHse1,1190
same,SPOT peptide array binding signal intensity,ScLsb1,4
same,SPOT peptide array binding signal intensity,ScLsb2,6
same,SPOT peptide array binding signal intensity,ScLsb3,356
same,SPOT peptide array binding signal intensity,ScLsb4,10.5
same,SPOT peptide array binding signal intensity,ScMyo3,0.5
same,SPOT peptide array binding signal intensity,ScMyo5,1
same,SPOT peptide array binding signal intensity,ScNbp2,183
same,SPOT peptide array binding signal intensity,ScPex13,≤ 0
same,SPOT peptide array binding signal intensity,ScRvs167,25
same,SPOT peptide array binding signal intensity,ScSho1,250
same,SPOT peptide array binding signal intensity,ScSla1-D1-D2,370
same,SPOT peptide array binding signal intensity,ScSla1-D3,38.8
same,SPOT peptide array binding signal intensity,SpAbp1-D1,101
same,SPOT peptide array binding signal intensity,SpBbc1,3.5
same,SPOT peptide array binding signal intensity,SpBzz1-D1,202
same,SPOT peptide array binding signal intensity,SpBzz1-D2,≤ 0
same,SPOT peptide array binding signal intensity,SpCyk3,≤ 0
same,SPOT peptide array binding signal intensity,SpHof1,38.8
same,SPOT peptide array binding signal intensity,SpHof1-2,6.5
same,SPOT peptide array binding signal intensity,SpHof1-3,375
same,SPOT peptide array binding signal intensity,SpHse1,140
same,SPOT peptide array binding signal intensity,SpLsb1,8.75
same,SPOT peptide array binding signal intensity,SpLsb4,99
same,SPOT peptide array binding signal intensity,SpMyo1,7.75
same,SPOT peptide array binding signal intensity,SpNbp2,63.5
same,SPOT peptide array binding signal intensity,SpPex13,10
same,SPOT peptide array binding signal intensity,SpRvs167,14.5
same,SPOT peptide array binding signal intensity,SpSla1-D1-D2,≤ 0
same,SPOT peptide array binding signal intensity,SpSla1-D3,1
